For 38 compounds, outcome and AC50 results are on record in PubChem BioAssay (EPA / NIEHS).

As a reminder, the AC50 is the midpoint of the concentration-response curve, whichever way the signal moves.

SMILES strings stand for the structures. Activity calls are given as the source filed them. The calls were made as follows: active = hit-call score of the fitted dose curve at least 0.9, where 1 is the maximum; inactive = score below 0.9.

Read-out in this experiment: Basic fibroblast growth factor (bFGF), FGF2 (gene 2247)
The experiment in a line: BSK_MyoF_bFGF: BioMAP Diversity Plus: MyoF Assay for Basic fibroblast growth factor (bFGF) Biomarker Activity (AID 2284246). To be noted: primary human lung fibroblasts. The procedure: BSK_MyoF is a cell-based, multiplexed-readout assay that uses lung fibroblasts, a human […] primary cell, with measurements taken at 24 hours after chemical dosing in a microplate: 96-well plate.BSK_MyoF_bFGF is an assay component measured in the BSK_MyoF assay. It measures bFGF antibody related to regulation of gene expression using ELISA technology.Data from the assay component BSK_MyoF_bFGF was analyzed at the endpoint, BSK_MyoF_bFGF, in the positive analysis fitting direction relative to DMSO as the negative control and baseline of activity. Using a type of binding reporter, gain or loss-of-signal activity can be used to understand protein changes. To generalize the intended target to other relatable targets, this assay endpoint is annotated to the 'growth factor' intended target family, where the subfamily is 'basic fibroblast growth factor '.
The levels of cell surface (or secreted, indicated by the prefix "s") biomarker endpoints were measured by ELISA. Overt cytotoxicity to cells in confluent adherent cultures (all systems other than the BT system) was assessed by measuring total protein levels using sulforhodamine B (SRB) staining in parallel cultures at the time of biomarker measurements, indicated as SRB endpoints. For proliferation assays for adherent cell types, individual cell types are cultured at sub-confluence and relative cell numbers quantified by SRB staining at time points optimized for each system (48 h: 3C and CASM3C systems; 72 h: BT and HDF3CGF systems; 96 h: SAg system). SRB was performed by staining cells with 0.1% SRB after fixation with 10% TCA and reading wells at 560 nm.Viability and proliferation of PBMC (T cells) was quantified by Alamar Blue reduction for the SAg and BT systems. For PBMC viability (referred to as PBMC Cytotoxicity within the assay endpoint names), cells were plated (75,000/well in a 96-well plate) and then chemical samples added for 1 h before addition of activators, SEB and TSST-1 (20 ng/mL final concentration each). Cells were incubated for 90 h. Then, Alamar Blue (20 uL/well) (Invitrogen, Cat DAL1100) was added for 6 h, and the plates were read with a fluorescence microplate reader at 546/580 nm (excitation/emission). For PBMC proliferation, cells were plated and activated as above but incubated for only 16 h prior to addition of Alamar Blue. Plates were read after 6 h.
Take `COC(=O)C(F)(F)C(F)(F)OC(F)(C(F)(F)F)C(F)(F)OC(F)=C(F)F` (stereo not drawn): the result was inactive. The same measure, in the same setting: then `COP(N)(=S)OC`, with “inactive”; and `COP(=O)(O)OC`, with “inactive”; and `CC(C)(C)c1ccccc1OP(=O)(Oc1ccccc1)Oc1ccccc1`, with “inactive”. For `FC(F)(F)C(F)(C(F)(F)F)C(F)(F)C(F)(F)CC1CO1` (stereo not drawn), the outcome was inactive. On the same count and under the same terms, the same measure for `Nc1ccc([N+](=O)[O-])cc1Cl`: “inactive”; for `O=S1(=O)OCC2C(CO1)C1(Cl)C(Cl)=C(Cl)C2(Cl)C1(Cl)Cl` (stereo not drawn): “inactive”; for `CCOP(=S)(S)OCC`: “inactive”. Same read-out and setting: the same measure for `CC(O)C(F)(F)C(F)(F)F` (stereo not drawn): “inactive”.

Consider `O=c1ssc(Cl)c1Cl`, for which the AC50 is 11.4 µM (active).

Take `ClC(Cl)=C(c1ccc(Cl)cc1)c1ccccc1Cl`: the AC50 is 9.45 µM (active). For the compound `O=S(=O)(F)C(F)(F)C(F)(F)C(F)(F)C(F)(F)C(F)(F)C(F)(F)C(F)(F)C(F)(F)F`, the result was inactive. The same measure, in the same setting: then `CCOP(=S)(OCC)SCSc1ccc(Cl)cc1`, with “inactive”; and `O=C(O)C(F)(F)OC(F)(F)C(F)(F)OC(F)(F)C(=O)O`, with “inactive”. Still for that read-out and setting: the same measure for `CCCCC(CC)COC(=O)c1c(Br)c(Br)c(Br)c(Br)c1C(=O)OCC(CC)CCCC` (stereo not drawn): “inactive”; for `OCC(F)(F)OC(F)(F)C(F)(F)OC(F)(F)C(F)(F)OC(F)(F)F`: “inactive”. The same measure, in the same setting: then `CCOP(=S)(NC(C)C)Oc1ccccc1C(=O)OC(C)C` (stereo not drawn), with “inactive”; and `O=C(O)C(F)(F)C(F)(F)C(=O)O`, with “inactive”; and `C=CC(=O)OCC(F)(F)C(F)F`, with “inactive”.

`O=C(O)C(F)(OC(F)(F)C(F)(F)C(F)(F)F)C(F)(F)F` (stereo not drawn): the outcome was inactive. As to `N#Cc1c(-c2ccc(Cl)cc2)[nH]c(C(F)(F)F)c1Br`, the result was inactive. Same read-out and setting: then `NC(=O)C(F)(F)C(F)(F)F`, with “inactive”. Turning to `C=CC(=O)OCC(CC)(COC(=O)C=C)COC(=O)C=C`, the AC50 is 4.36 µM (active).

`O=C(O)C=CC(F)(C(F)(F)F)C(F)(F)F`: the result was inactive.

Take `N#Cc1cc([N+](=O)[O-])ccc1N`: the result was inactive. Consider `CC(C)Nc1ccc(Nc2ccccc2)cc1`, for which the AC50 was 30.5 µM (active). Turning to `Cc1ccc2c(c1N)C(=O)c1ccccc1C2=O`, the outcome was inactive. Still for that read-out and setting: then `CCCCOCCOP(=O)(OCCOCCCC)OCCOCCCC`, with “inactive”; and `CCOP(=S)(OCC)SCn1nnc2ccccc2c1=O`, with “inactive”. The same measure, in the same setting: the same measure for `c1ccc2c(c1)sc1ccccc12`: “inactive”. Consider `CCCCC(CC)COP(=O)(Oc1ccccc1)Oc1ccccc1` (stereo not drawn), for which the concentration at half-maximal activity (AC50) was 12.3 µM (active). As to `OCC(F)(F)OC(F)(F)C(F)(F)OC(F)(F)CO`, the outcome was inactive. As for `O=P(OCC(Br)CBr)(OCC(Br)CBr)OCC(Br)CBr` (stereo not drawn), the result was inactive. On to `OCC(F)(F)OC(F)(F)C(F)(F)OC(F)(F)C(F)(F)OC(F)(F)CO`, for which the outcome was inactive.

Take `Cc1c([N+](=O)[O-])cc2c(c1[N+](=O)[O-])C(C)(C)CC2(C)C`: the outcome was inactive. For the compound `O=C(O)C(F)(F)OC(F)(F)C(F)(F)OC(F)(F)F`, the result was inactive. The same measure, in the same setting: then `CC(Cl)CN(C)C` (stereo not drawn), with “inactive”. The same measure, in the same setting: then `CCOP(=S)(OCC)SCS(=O)(=O)CC`, with “inactive”.
